Results from PubChem BioAssay (NCI).
“And” between values parts separate entries of the source, which are not always exact repeats. Equal values may be shown once. The panel holds about 83,000 compounds, 20% with a hit somewhere; the sample as a whole holds those more often.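 Interpretation: 100, growth as untreated; towards 0, rising growth inhibition; 0, no net growth; 0 to -100, cell death. Compounds scoring below 10 were considered active.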 The source made the active and inactive calls.

System: MDA-MB-468 breast
Assay: NCI-60 one-dose screen, 48 h (100 = growth as untreated, 0 = no growth, -100 = all killed)
Settings: 10 µM

| SMILES | growth |
| --- | --- |
| COc1ccc(Cl)cc1C(=O)NCCc1ccc(S(=O)(=O)NC(=O)NC2CCCCC2)cc1 | 103% (inactive) and 118% (inactive) |
| CC#C[C@]1(O)CC[C@H]2[C@@H]3CCC4=CC(=O)CCC4=C3[C@@H](c3ccc4c(c3)OCO4)C[C@@]21C | 66.6% (inactive) |
| CC(=O)/C=C/c1ccc(N(CCO)Cc2ccc(C(C)(C)C)cc2)cc1 | 73.8% (inactive) |
| COc1ccc(C(=O)/C=C/c2ccc(OCc3ccc(Cl)cc3)cc2)cc1OC | 83.3% (inactive) |
| O=C(/C=C/c1cccc(Oc2ccc(Cl)cc2)c1)c1ccccc1 | 110% (inactive) |
| CC(=O)O[C@H]1C(=O)[C@@]2(C)[C@H]([C@H](OC(=O)c3ccccc3)[C@]3(O)C[C@H](OC(=O)[C@H](O)[C@@H](NC(=O)c4ccccc4)c4ccccc4)C(C)=C1C3(C)C)[C@]1(OC(C)=O)CO[C@@H]1C[C@@H]2O | -19.1% (active) |
| O=C(O)c1sccc1O | 76.3% (inactive) |
| CS/C(=C\c1ccc(C(=O)c2ccc(C)cc2)n1C)S(C)=O (stereo unspecified) | 86.1% (inactive) |
| CC(C)(C)c1cc(NC(=O)Cc2ccc(-c3cnc4cc(-c5cnn(CCN6CCOCC6)c5)ccc4n3)cc2)no1 | 22.2% (inactive) |
| CN(C)C(=O)c1ccc(SC(=S)NCc2ccccc2)cc1 | 93.9% (inactive) |
| O=C(Nc1c(Cl)cccc1Cl)Oc1cccc2cccnc12 | 19.5% (inactive) |
| CC(=O)/C=C/c1ccc(OCc2ccc(Cl)cc2)cc1 | 109% (inactive) |
| CCc1ccccc1-n1c(N)c(C#N)c(-c2ccc(OC)c(OC)c2)c(C#N)c1=O | 107% (inactive) |
| O=c1ccn(C2CC(O)C(COC(c3ccccc3)(c3ccccc3)c3ccccc3)O2)c(=O)[nH]1 (stereo unspecified) | 101% (inactive) |
| CC1(C)OB(c2ccc(Cn3cc(F)c(=O)[nH]c3=O)cc2)OC1(C)C | 105% (inactive) |
| COc1ccc(C(=O)/C=C/c2ccc(OCc3cccc(C(F)(F)F)c3)c(OC)c2)cc1OC | 68.9% (inactive) |
| O=c1ccn2c(n1)OC1CC2OC1COC(c1ccccc1)(c1ccccc1)c1ccccc1 (stereo unspecified) | 102% (inactive) |
| O=C(Nc1cccc(Br)c1)Oc1cccc2cccnc12 | 103% (inactive) |
| CNC(=O)c1cc(Oc2ccc(CC(=O)Nc3cc(C(C)(C)C)nn3C)cc2)ccn1 | 2.05% (active) |
| CC(=O)/C=C/c1ccc(N(C)Cc2ccc(C(C)(C)C)cc2)cc1 | 86% (inactive) |
| CCCCCCCCCCCCCCCc1ccc(Cl)c(O)c1Cl (tested in a mixture with another compound) | 103% (inactive) |
| O=C(O)c1c(Cl)c(Cl)c(Cl)c(Cl)c1-c1c2cc(I)c(=O)c(I)c-2oc2c(I)c(O)c(I)cc12 | 115% (inactive) and 111% (inactive) and 77.5% (inactive) |
| Cc1[nH]c(-c2nc3ccccc3[nH]2)c(C)c1C(=O)NC(C)C1CCCCC1 (stereo unspecified) | 59.8% (inactive) |
| CCN(Cc1ccccc1)c1ccc(/C=C2\COc3ccccc3C2=O)cc1 | 118% (inactive) |
| COc1ccc(-c2cscc2N)cc1 | 96.4% (inactive) |
| O=c1[nH]cc(F)c(=O)[nH]1 | 64.4% (inactive) |
| CC(=O)/C=C/c1ccc(OCc2ccc(C(C)(C)C)cc2)cc1 | 47.7% (inactive) |

Same assay, conditions: 10 µM unless noted

| SMILES | growth |
| --- | --- |
| Cc1ccc(-c2cc(C(=O)Nc3ccc(S(=O)(=O)N4CCCCC4)cc3)[nH]n2)c(O)c1 | 38.8% (inactive) |
| Cc1ccc(Cn2c(N3CCC(C(=O)NCc4cccs4)CC3)nc3ccccc32)cc1 | 95.3% (inactive) |
| COc1ccc(C(=O)N2N=C(c3ccc(F)cc3)CC2c2cn(-c3ccccc3)nc2-c2ccccc2)cc1 (stereo unspecified) | 60.8% (inactive) |
| C#CCN1C(=O)c2ccccc2N(CC#C)C12CCN(Cc1cn(CC(=O)Nc3ccccc3C(N)=O)nn1)CC2 | 72.6% (inactive) |
| NC(=S)N/N=C(/CCN1CCCC1)CC(C1=C(O)C2=CCCCC2OC1=O)c1ccccc1 (stereo unspecified) | 17.9% (inactive) |
| O=C(Nc1cccc(-c2cccc(F)c2)c1)C1CCN(Cc2cccc3cccnc23)CC1 | 22.6% (inactive) |
| COc1ccc(C2C=C(c3ccc(OC)c(OC)c3)N=C3SC=CN32)c(Br)c1 (stereo unspecified) | 54.5% (inactive) |
| COc1ccc(-c2noc(N)c2-c2cc(OC)c3c(c2)OCO3)cc1 | 25.6% (inactive) |
| O=[N+]([O-])c1ccc2ncccc2c1Cl | -2.71% (active) |
| Nc1c(C(=O)Nc2cccc3ccncc23)sc2nc3c(cc12)C(=O)CCC3 | -12.6% (active) |
| O=C1c2ccc3c4c(ccc(c24)C(=O)N1CCNCc1ccccc1)C(=O)N(CCNCc1ccccc1)C3=O | -62.9% (active) |

Same assay, conditions: 30 µM

| SMILES | growth |
| --- | --- |
| CC(C)(C)c1cc(NC(=O)Cc2ccc(-c3cnc4cc(-c5cnn(CCN6CCOCC6)c5)ccc4n3)cc2)no1 | -1.53% (active) |
| CN(C)CCNc1ncc(F)c(-c2cnc3cc(-c4cnn(C)c4)ccn23)n1 | 84.5% (inactive) |
| CNC(=O)c1cc(Oc2ccc(CC(=O)Nc3cc(C(C)(C)C)nn3C)cc2)ccn1 | 19.7% (inactive) |
